# Only a selection was taken, and the strongest signals are over-represented in it overall.
# Tests used:
# Test in all cases: glycan array binding signal (z-score within array); higher = stronger binding
# Conditions in all cases: glycan notation: IUPAC condensed, linker removed
# [1] = target: Fuc(a1-2)Gal(b1-3)GlcNAc6S
# Procedure, shortened: (§1)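 Negative Z-scores can be read as non-binding. The Z-score is calculated within each array and then averaged across arrays of one protein sequence at different concentrations or buffers and across linkers. Arrays, 3228 in all, were curated from the Consortium for Functional Glycomics database and kept only where the protein sequence was available.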
# [2] = target: Fuc(a1-2)Gal(b1-3)[Fuc(a1-4)]GlcNAc
# Procedure, shortened: as §1
# [3] = target: Fuc(a1-2)Gal(b1-3)[Fuc(a1-4)]GlcNAc(b1-2)Man(a1-3)[Fuc(a1-2)Gal(b1-3)[Fuc(a1-4)]GlcNAc(b1-2)Man(a1-6)]Man(b1-4)GlcNAc(b1-4)[Fuc(a1-6)]GlcNAc(b1-4)[Fuc(a1-6)]GlcNAc
# Procedure, shortened: as §1
# [4] = target: Fuc(a1-2)Gal(b1-3)[Fuc(a1-4)]GlcNAc(b1-3)[Fuc(a1-3)[Gal(b1-4)]GlcNAc(b1-6)]Gal(b1-4)Glc
# Procedure, shortened: as §1
# [5] = target: Fuc(a1-2)Gal(b1-4)GlcNAc6S
# Procedure, shortened: as §1
# [6] = target: Fuc(a1-2)[GalNAc(a1-3)]Gal(b1-3)GlcNAc(b1-2)Man(a1-3)[Fuc(a1-2)[GalNAc(a1-3)]Gal(b1-3)GlcNAc(b1-2)Man(a1-6)]Man(b1-4)GlcNAc(b1-4)[Fuc(a1-6)]GlcNAc
# Procedure, shortened: as §1
# [7] = target: Fuc(a1-3)[Gal(b1-4)]Glc6S
# Procedure, shortened: as §1
# [8] = target: Fuc(a1-3)[Gal(b1-4)]GlcNAc(b1-3)Gal(b1-4)[Fuc(a1-3)]GlcNAc(b1-3)Gal(b1-4)[Fuc(a1-3)]GlcNAc
# Procedure, shortened: as §1
# [9] = target: Fuc(a1-3)[GalNAc(b1-4)]GlcNAc
# Procedure, shortened: as §1
# [10] = target: Gal(a1-3)Gal(b1-4)GlcNAc(b1-6)GalNAc
# Procedure, shortened: as §1
# [11] = target: Gal(a1-4)Gal(b1-4)GlcNAc(b1-3)Gal(b1-4)Glc
# Procedure, shortened: as §1
# [12] = target: Gal(b1-3)GalNAc(b1-3)Gal(a1-4)Gal(b1-4)Glc
# Procedure, shortened: as §1
# [13] = target: Gal(b1-3)GlcNAc(b1-2)Man(a1-3)[GlcNAc(b1-4)][Gal(b1-3)GlcNAc(b1-2)Man(a1-6)]Man(b1-4)GlcNAc(b1-4)GlcNAc
# Procedure, shortened: as §1
# [14] = target: Gal(b1-3)GlcNAc(b1-3)Gal(b1-4)GlcNAc
# Procedure, shortened: as §1
# [15] = target: Gal(b1-3)GlcNAc(b1-3)Gal(b1-4)GlcNAc(b1-2)Man(a1-3)[Gal(b1-3)GlcNAc(b1-3)Gal(b1-4)GlcNAc(b1-2)Man(a1-6)]Man(b1-4)GlcNAc(b1-4)GlcNAc
# Procedure, shortened: as §1
# Gal(b1-3)GlcNAc6S = target: Gal(b1-3)GlcNAc6S
# Procedure, shortened: as §1
# [16] = target: Gal(b1-4)GlcNAc(b1-2)Man(a1-6)Man(b1-4)GlcNAc(b1-4)GlcNAc
# Procedure, shortened: as §1
# [17] = target: Gal(b1-4)GlcNAc(b1-2)Man(a1-6)[Man(a1-3)]Man(b1-4)GlcNAc(b1-4)GlcNAc
# Procedure, shortened: as §1
# [18] = target: Gal(b1-4)GlcNAc(b1-3)Gal(b1-4)GlcNAc(b1-2)[Gal(b1-4)GlcNAc(b1-3)Gal(b1-4)GlcNAc(b1-6)]Man(a1-6)[Gal(b1-4)GlcNAc(b1-3)Gal(b1-4)GlcNAc(b1-2)Man(a1-3)]Man(b1-4)GlcNAc(b1-4)[Fuc(a1-6)]GlcNAc
# Procedure, shortened: as §1
# [19] = target: Gal(b1-4)GlcNAc(b1-3)Gal(b1-4)GlcNAc(b1-3)Gal(b1-4)GlcNAc(b1-2)Man(a1-3)[Gal(b1-4)GlcNAc(b1-3)Gal(b1-4)GlcNAc(b1-3)Gal(b1-4)GlcNAc(b1-2)Man(a1-6)]Man(b1-4)GlcNAc(b1-4)GlcNAc
# Procedure, shortened: as §1
# [20] = target: Gal(b1-4)GlcNAc(b1-3)Gal(b1-4)GlcNAc(b1-3)Gal(b1-4)GlcNAc(b1-3)Gal(b1-4)GlcNAc(b1-2)Man(a1-3)[Gal(b1-4)GlcNAc(b1-3)Gal(b1-4)GlcNAc(b1-3)Gal(b1-4)GlcNAc(b1-3)Gal(b1-4)GlcNAc(b1-2)Man(a1-6)]Man(b1-4)GlcNAc(b1-4)[Fuc(a1-6)]GlcNAc
# Procedure, shortened: as §1
# [21] = target: Gal(b1-4)GlcNAc(b1-3)Gal(b1-4)GlcNAc(b1-3)Gal(b1-4)GlcNAc(b1-3)Gal(b1-4)GlcNAc(b1-2)[Gal(b1-4)GlcNAc(b1-3)Gal(b1-4)GlcNAc(b1-3)Gal(b1-4)GlcNAc(b1-3)Gal(b1-4)GlcNAc(b1-6)]Man(a1-6)[Gal(b1-4)GlcNAc(b1-3)Gal(b1-4)GlcNAc(b1-3)Gal(b1-4)GlcNAc(b1-3)Gal(b1-4)GlcNAc(b1-2)Man(a1-3)]Man(b1-4)GlcNAc(b1-4)[Fuc(a1-6)]GlcNAc
# Procedure, shortened: as §1
# [22] = target: Gal(b1-4)GlcNAc(b1-3)Gal(b1-4)GlcNAc(b1-3)Gal(b1-4)GlcNAc(b1-3)Gal(b1-4)GlcNAc(b1-3)Gal(b1-4)GlcNAc(b1-2)Man(a1-3)[Gal(b1-4)GlcNAc(b1-3)Gal(b1-4)GlcNAc(b1-3)Gal(b1-4)GlcNAc(b1-3)Gal(b1-4)GlcNAc(b1-3)Gal(b1-4)GlcNAc(b1-2)Man(a1-6)]Man(b1-4)GlcNAc(b1-4)GlcNAc
# Procedure, shortened: as §1
# Gal6S(b1-4)Glc = target: Gal6S(b1-4)Glc
# Procedure, shortened: as §1
# Gal6S(b1-4)GlcNAc = target: Gal6S(b1-4)GlcNAc
# Procedure, shortened: as §1
# GalNAc(a1-3)Gal = target: GalNAc(a1-3)Gal
# Procedure, shortened: as §1
# GalNAc(a1-3)GalNAc = target: GalNAc(a1-3)GalNAc
# Procedure, shortened: as §1
# [23] = target: GalNAc(b1-3)Gal(a1-4)Gal(b1-4)GlcNAc(b1-3)Gal(b1-4)Glc
# Procedure, shortened: as §1
# GalNAc(b1-6)GalNAc = target: GalNAc(b1-6)GalNAc
# Procedure, shortened: as §1
# [24] = target: GlcNAc(a1-4)Gal(b1-4)GlcNAc(b1-3)Gal(b1-4)GlcNAc
# Procedure, shortened: as §1
# [25] = target: GlcNAc(a1-4)Gal(b1-4)GlcNAc(b1-3)Gal(b1-4)[Fuc(a1-3)]GlcNAc(b1-3)Gal(b1-4)[Fuc(a1-3)]GlcNAc
# Procedure, shortened: as §1
# [26] = target: GlcNAc(b1-2)[GlcNAc(b1-4)]Man(a1-3)[GlcNAc(b1-4)][GlcNAc(b1-2)[GlcNAc(b1-6)]Man(a1-6)]Man(b1-4)GlcNAc(b1-4)GlcNAc
# Procedure, shortened: as §1
# [27] = target: GlcNAc(b1-3)Gal(b1-4)GlcNAc(b1-3)Gal(b1-4)GlcNAc(b1-2)Man(a1-3)[GlcNAc(b1-3)Gal(b1-4)GlcNAc(b1-3)Gal(b1-4)GlcNAc(b1-2)Man(a1-6)]Man(b1-4)GlcNAc(b1-4)[Fuc(a1-6)]GlcNAc
# Procedure, shortened: as §1
# [28] = target: Man(a1-3)[Man(a1-6)]Man(a1-6)[Man(a1-3)]Man
# Procedure, shortened: as §1
# [29] = target: Neu5Ac(a2-3)Gal(b1-3)GalNAc6S
# Procedure, shortened: as §1
# [30] = target: Neu5Ac(a2-3)Gal(b1-3)[Neu5Ac(a2-6)]GlcNAc(b1-3)[Fuc(a1-3)[Gal(b1-4)]GlcNAc(b1-6)]Gal(b1-4)Glc
# Procedure, shortened: as §1
# [31] = target: Neu5Ac(a2-3)Gal(b1-4)GlcNAc(b1-2)[Neu5Ac(a2-3)Gal(b1-4)GlcNAc(b1-4)]Man(a1-3)[GlcNAc(b1-4)][Neu5Ac(a2-3)Gal(b1-4)GlcNAc(b1-4)Man(a1-6)]Man(b1-4)GlcNAc(b1-4)GlcNAc
# Procedure, shortened: as §1
# [32] = target: Neu5Ac(a2-3)Gal(b1-4)[Fuc(a1-3)]GlcNAc(b1-2)Man
# Procedure, shortened: as §1
# [33] = target: Neu5Ac(a2-6)Gal(b1-4)GlcNAc(b1-2)Man(a1-3)[Man(a1-6)]Man(b1-4)GlcNAc(b1-4)GlcNAc
# Procedure, shortened: as §1
# [34] = target: Neu5Ac(a2-6)Gal(b1-4)GlcNAc(b1-2)[Neu5Ac(a2-6)Gal(b1-4)GlcNAc(b1-4)]Man(a1-3)[GlcNAc(b1-4)][Neu5Ac(a2-6)Gal(b1-4)GlcNAc(b1-4)Man(a1-6)]Man(b1-4)GlcNAc(b1-4)GlcNAc
# Procedure, shortened: as §1
# [35] = target: Neu5Ac(a2-6)Gal(b1-4)GlcNAc(b1-6)[Gal(b1-3)]GalNAc
# Procedure, shortened: as §1
# [36] = target: Neu5Ac(a2-6)GalNAc(b1-4)GlcNAc
# Procedure, shortened: as §1
# [37] = target: Neu5Ac(a2-8)Neu5Ac(a2-8)Neu5Ac(a2-3)Gal(b1-4)Glc
# Procedure, shortened: as §1
# Neu5Gc(a2-6)GalNAc = target: Neu5Gc(a2-6)GalNAc
# Procedure, shortened: as §1
binder,measurement,setting,value
"OS9-MRH (Homo sapiens), Q13438 (protein) IPELLSPMRDAPCLLKTKDWWTYEFCYGRHIQQYHMEDSEIKGEVLYLGYYQSAFDWDDETAKASKQHRLKRYHSQTYGNGSKCDLNGRPREAEVRFLCDEGAGISGDYIDRVDEPLSCSYVLTIRTPRLCPHPLLRPPPSAAPQAI",glycan array binding signal (z-score),[1],3.15
same,glycan array binding signal (z-score),[2],-1.22
same,glycan array binding signal (z-score),[3],0.415
same,glycan array binding signal (z-score),[4],0.3
same,glycan array binding signal (z-score),[5],2.76
same,glycan array binding signal (z-score),[6],0.172
same,glycan array binding signal (z-score),[7],-1.74
same,glycan array binding signal (z-score),[8],2.81
same,glycan array binding signal (z-score),[9],-0.024
same,glycan array binding signal (z-score),[10],0.493
same,glycan array binding signal (z-score),[11],-0.569
same,glycan array binding signal (z-score),[12],2.47
same,glycan array binding signal (z-score),[13],2.02
same,glycan array binding signal (z-score),[14],-0.137
same,glycan array binding signal (z-score),[15],2.4
same,glycan array binding signal (z-score),Gal(b1-3)GlcNAc6S,-0.326
same,glycan array binding signal (z-score),[16],2.22
same,glycan array binding signal (z-score),[17],1.24
same,glycan array binding signal (z-score),[18],2.17
same,glycan array binding signal (z-score),[19],0.47
same,glycan array binding signal (z-score),[20],-0.755
same,glycan array binding signal (z-score),[21],1.51
same,glycan array binding signal (z-score),[22],2.42
same,glycan array binding signal (z-score),Gal6S(b1-4)Glc,-0.643
same,glycan array binding signal (z-score),Gal6S(b1-4)GlcNAc,-0.312
same,glycan array binding signal (z-score),GalNAc(a1-3)Gal,2.81
same,glycan array binding signal (z-score),GalNAc(a1-3)GalNAc,3.57
same,glycan array binding signal (z-score),[23],-1.33
same,glycan array binding signal (z-score),GalNAc(b1-6)GalNAc,1.14
same,glycan array binding signal (z-score),[24],-0.159
same,glycan array binding signal (z-score),[25],1.12
same,glycan array binding signal (z-score),[26],-1.46
same,glycan array binding signal (z-score),[27],0.656
same,glycan array binding signal (z-score),[28],0.835
same,glycan array binding signal (z-score),[29],0.458
same,glycan array binding signal (z-score),[30],-0.321
same,glycan array binding signal (z-score),[31],0.322
same,glycan array binding signal (z-score),[32],-0.503
same,glycan array binding signal (z-score),[33],-0.807
same,glycan array binding signal (z-score),[34],-0.99
same,glycan array binding signal (z-score),[35],-0.081
same,glycan array binding signal (z-score),[36],5.26
same,glycan array binding signal (z-score),[37],0.1
same,glycan array binding signal (z-score),Neu5Gc(a2-6)GalNAc,1.14
